Among the test systems are T-47D breast; BT-549 breast; MDA-MB-435 melanoma; SW-620 colon; HCT-116 colon; HCC-2998 colon; KM12 colon.
What all share (assay): NCI-60 one-dose screen, 48 h (100 = growth as untreated, 0 = no growth, -100 = all killed)
Common to all, as to settings: 10 µM unless noted

Each structure is given as a SMILES string. This is part of a sample that, as a whole, favours compounds with a hit. Of some 83,000 tested, about 20% had one in any assay.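 Cell lines were cultured in 96-well plates, exposed to a single compound concentration, and assessed for percent growth 48 hours later.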 Unmarked numbers belong to inactive results. Active and inactive are the calls of the source. How the source made its calls: active means growth percent below 10; inactive means the rest.

For `O=C(O)c1cn(C2CC2)c2cc(N3CCN(C(=O)/C=C/c4ccc(Cl)cc4)CC3)c(F)cc2c1=O`, the growth with T-47D breast was 65.5%; in the test with BT-549 breast, 50.1%; in the test with MDA-MB-435 melanoma it was 82.5%; in the test with SW-620 colon, 102%; with HCT-116 colon, 74.8%; in the test with HCC-2998 colon it was 90.4%. Besides, in the test on KM12 colon, the growth was 82.7%.

On to `COc1ccc(C2NN=C3c4ccccc4CCC32)cc1` (centres undefined), for which the growth in the test with T-47D breast is 35.3%; in the test with BT-549 breast, 67.4%; in the test with MDA-MB-435 melanoma, -15.7% (active); in the test with SW-620 colon, 29.9%; in the test on HCT-116 colon, 64.4%; in the test with HCC-2998 colon it was 67.3%. Further, the growth in the test with KM12 colon was 26.3%.

Consider `CCCCCCCC/C=C/CCCCCCCC1=NC(C)(C)CN1C(C)(C)CO`, for which the growth with T-47D breast was -10.2% (active); in the test on BT-549 breast it was 76.3%; in the test with MDA-MB-435 melanoma it was -18.9% (active); with SW-620 colon, -85.1% (active); in the test on HCT-116 colon it was -99.4% (active); with HCC-2998 colon, -93.4% (active). Further, in the test with KM12 colon, the growth was -91.5% (active).

As to `Cn1c2ccc(Br)cc2c2c3c(c4c5ccccc5[nH]c4c21)C(=O)N(O)C3=O`, the growth with T-47D breast was -24.1% (active); in the test with BT-549 breast it was -85.2% (active); in the test with MDA-MB-435 melanoma it was -59.3% (active); in the test with SW-620 colon it was -12.2% (active); with HCT-116 colon, -34.7% (active); in the test on HCC-2998 colon it was -87.4% (active). Further, the growth with KM12 colon is -65.8% (active).

As for `N#Cc1ccc(N2Cc3ccccc3OC3=C2C(=O)c2c(O)ccc(O)c2C3=O)cc1`, the growth in the test with T-47D breast was -46% (active); in the test on BT-549 breast, -17.9% (active); with MDA-MB-435 melanoma it was -43.9% (active); in the test with SW-620 colon it was -67.5% (active); with HCT-116 colon it was -44.3% (active); in the test on HCC-2998 colon it was 30.7%. Also, in the test on KM12 colon, the growth was 8.89% (active).

Take `Cc1ccc(S(=O)(=O)c2nc(-c3ccccc3)oc2S(C)(=O)=O)cc1`: the growth with T-47D breast was -42.6% (active); in the test with BT-549 breast it was 53.4%; with MDA-MB-435 melanoma, 59.4%; in the test with SW-620 colon, -29.2% (active); in the test on HCT-116 colon, -61.8% (active); in the test on HCC-2998 colon, 97.4%. In addition, the growth in the test with KM12 colon was 76.4%.

As for `NC(=S)N/N=C(/CCN1CCCC1)CC(C1=C(O)C2=CCCCC2OC1=O)c1ccccc1` (centres undefined), the growth in the test on T-47D breast is 47%; in the test on BT-549 breast, 90.9%; in the test with MDA-MB-435 melanoma, 90.7%; in the test with SW-620 colon it was 69%; in the test with HCT-116 colon, 9.46% (active); in the test on HCC-2998 colon it was 102%. In addition, in the test with KM12 colon, the growth was 102%.

For the compound `C=C[C@@H]1C[C@@H]2Cc3c(C)cc(C)cc3N1O2`, the growth is 115% in the test with T-47D breast; 112% with BT-549 breast; 101% with MDA-MB-435 melanoma; 102% with SW-620 colon; 104% in the test with HCT-116 colon; 103% in the test on HCC-2998 colon. Moreover, in the test with KM12 colon, the growth is 104%.

Turning to `C=C1C(=O)O[C@H]2[C@H]1CC/C(Cn1cc(-c3cccc(Cl)c3)nn1)=C\CC[C@@]1(C)O[C@@H]21`, the growth in the test on T-47D breast was -43.7% (active); in the test on BT-549 breast it was -49.5% (active); with MDA-MB-435 melanoma, -78.6% (active); with SW-620 colon, -77.8% (active); in the test on HCT-116 colon it was -84.8% (active); in the test with HCC-2998 colon, -85.5% (active). Moreover, the growth in the test with KM12 colon is 12.9%.

With `CCCCCCN1CSC(=S)N(CCCCCC)C1`, the growth in the test on T-47D breast was 96.4%; in the test on BT-549 breast, 100%; in the test on MDA-MB-435 melanoma, 97.6%; in the test on SW-620 colon, 94.2%; in the test with HCT-116 colon it was 86%; in the test on HCC-2998 colon it was 96.6%. The growth in the test on KM12 colon is 103%.

For `COc1ccc(-n2c(=S)sc3c(Cl)nc(C)nc32)c(OC)c1`, the growth in the test with T-47D breast was 51.3%; in the test on BT-549 breast it was 90.8%; with MDA-MB-435 melanoma, 30.9%; with SW-620 colon it was 45.4%; in the test on HCT-116 colon, 0.658% (active); in the test on HCC-2998 colon, 35.4%. For the same compound, the growth in the test on KM12 colon is 25.4%.

Take `Cc1[nH]c2ccc(F)cc2c1CCNC(=O)C1CCN(C(=O)c2ccccc2)CC1`: the growth in the test with T-47D breast is 68.9% [25 µM]; with BT-549 breast, 93.5% [25 µM]; in the test with MDA-MB-435 melanoma it was 96.7% [25 µM]; with SW-620 colon it was 96.5% [25 µM]; in the test on HCT-116 colon, 93.3% [25 µM]; in the test on HCC-2998 colon, 104% [25 µM]. Further, in the test on KM12 colon, the growth was 95.6% [25 µM].

With `CN(C)c1cccc2c(S(=O)(=O)/N=C(\N)Nc3nc4ccccc4s3)cccc12`, the growth in the test with T-47D breast is 39.6%; with BT-549 breast, 47.5%; in the test with MDA-MB-435 melanoma, -11.5% (active); in the test on SW-620 colon, 31%; with HCT-116 colon it was 42.4%; with HCC-2998 colon it was 70.4%. The growth with KM12 colon was 35.7%.

On to `O=c1[nH]c(Nc2ccc(S(=O)(=O)O)cc2)nc2nc(Nc3ccc(NC(=S)Nc4ccccc4)cc3)nc(-c3ccc(O)cc3O)c12`, for which the growth with T-47D breast was 90.7%; in the test with BT-549 breast, 152%; in the test with MDA-MB-435 melanoma it was 111%; with SW-620 colon it was 107%; with HCT-116 colon, 109%; in the test with HCC-2998 colon it was 112%. In addition, the growth in the test with KM12 colon was 95.2%.

On to `CCc1ccc(-c2ccc(=O)n(-c3ccc(S(N)(=O)=O)cc3)n2)cc1`, for which the growth in the test on T-47D breast is 33.4%; in the test with BT-549 breast it was 7.69% (active); with MDA-MB-435 melanoma, -17.8% (active); in the test on SW-620 colon it was 7.19% (active); in the test on HCT-116 colon, 16.8%; with HCC-2998 colon, 53.9%. The growth in the test on KM12 colon is 13.6%.

On to `c1ccc(Nc2nc(Nc3ccccc3)nc(Nc3ccccc3)n2)cc1`, for which the growth with T-47D breast is 71.9%; in the test with BT-549 breast, 114%; with MDA-MB-435 melanoma, 89.7%; in the test with SW-620 colon, 88.9%; with HCT-116 colon, 82%; in the test with HCC-2998 colon, 85.6%. For the same compound, the growth in the test with KM12 colon is 84.4%.

As for `CCOC(=O)c1cn2c3c(cccc3c1=O)C(=O)/C(=C/c1cccc(Cl)c1Cl)C2`, the growth is 75.5% in the test on T-47D breast; 91.6% in the test on BT-549 breast; 106% in the test with MDA-MB-435 melanoma; 102% in the test on SW-620 colon; 105% in the test on HCT-116 colon; 100% in the test on HCC-2998 colon. For the same compound, in the test on KM12 colon, the growth was 108%.

Source of the values: PubChem BioAssay (NCI).
